{"source": "PubChem BioAssay (Tox21)", "note": "Results filed as inconclusive are left out. A call without a number means that no potency is given here. Calls of active or inactive are those of the source. The call rests on the fitted dose curve; in most records, active means well fitted activation curve with a large enough effect in the repeat runs; inconclusive means weak or mixed curves; inactive means flat fitted curve, though single readings scatter.", "data": [{"experiment": "A CellTox Green Cytotoxicity Assay to monitor cytotoxicity in HepG2 cells - 16 hour (AID 1224876); further: nearly all actives have a fitted effect of over 45% in size", "conditions": "CellTox Green fluorescence; series mostly up to 76.8 µM; cytotoxicity increase: at the top concentration", "excerpt": "National Center for Advancing Translational Sciences [NCATS]\nNIH Chemical Genomics Center [NCGC]\nU.S. Environmental Protection Agency [EPA]\nNational Institutes of Environmental Health Sciences [NIEHS]\nNational Toxicology Program [NTP]\nCell-based models are critical for drug discovery. Determining the natural cytotoxic effects resulting from test compounds is an essential research activity. A CellTox Green Cytotoxicity Assay to monitor cytotoxicity in real time of continues cell culture during 40 hours of the compound treatment was used to screen Tox21 10K library compounds in HepG2 cells. CellTox Green Cytotoxicity Assay is a nonlytic, homogeneous, biofluorescent method to measure cytotoxicity in cell culture after experimental manipulation. The assay system uses a proprietary asymmetric cyanine dye that is excluded from viable cells but preferentially stains the dead cell's DNA. […] Viable cells produce no appreciable increases in fluorescence. Therefore, the fluorescence signal produced by the binding interaction with dead cell DNA is proportional to cytotoxicity.\nThe mixture of HepG2 cell suspension and reagents were dispensed at 600cells/6 ul/well in 1536-well tissue culture treated black solid bottom plates using a Multidrop dispenser. After the assay plates were incubated at a 37 C/5% CO2 incubator for 5 hours, 23 nL of compounds dissolved in DMSO, positive and negative controls was transferred to the assay plate by a pintool work station. The plates were incubated at 37 C for 40 hours. The fluorescence intensity were measured at 0h, 8h, 16h, 24h, 32h and 40h time points using ViewLux plate reader during compound treatment.", "values": [{"smiles": "C=C1CC[C@H](O)CC1=C/C=C1\\CCC[C@]2(C)[C@@H]([C@H](C)/C=C/[C@H](C)C(C)C)CC[C@@H]12", "Potency": "inactive"}, {"smiles": "NC(=O)NNc1ccccc1", "Potency": "inactive"}, {"smiles": "c1ccc2[nH]cnc2c1", "cytotoxicity increase": "6.26% (inactive)"}, {"smiles": "CC(C)(C)C(=O)C1C(=O)c2ccccc2C1=O", "Potency": "inactive"}, {"smiles": "CCc1ccc(O)cc1", "Potency": "inactive"}, {"smiles": "COC(=O)Nc1nc2ccc(Sc3ccccc3)cc2[nH]1", "Potency": "inactive"}, {"smiles": "OC[C@@H](O)[C@@H](O)[C@H](O)[C@@H](O)CO", "Potency": "inactive"}, {"smiles": "CCCCC/C=C\\C/C=C\\CCCCCCCC(=O)OC", "Potency": "inactive"}, {"smiles": "CC(=O)CCc1ccccc1", "Potency": "inactive"}, {"smiles": "C/C=C(C)/C=C/C=C(C)C", "Potency": "inactive"}, {"smiles": "ClC1=C(Cl)C(Cl)(Cl)C(Cl)=C1Cl", "Potency": "inactive"}, {"smiles": "Nc1cc(-c2ccncc2)c[nH]c1=O", "Potency": "inactive"}, {"smiles": "CCCCC(CC)C(=O)OCCOCCOCCOC(=O)C(CC)CCCC", "note": "(stereo not given)", "Potency": "inactive"}, {"smiles": "COCC(C)O", "note": "(stereo not given)", "Potency": "inactive"}, {"smiles": "CCOC(=O)[C@H](CCc1ccccc1)N[C@@H](C)C(=O)N1Cc2ccccc2C[C@H]1C(=O)O", "Potency": "inactive"}, {"smiles": "CCCCOCCOCCOC(=O)CCCCC(=O)OCCOCCOCCCC", "Potency": "inactive"}, {"smiles": "O=C(Oc1ccccc1)c1ccc(O)cc1", "cytotoxicity increase": "7.89% (inactive)"}, {"smiles": "CCCCCC/C=C/CCCCCCCC(=O)O", "Potency": "inactive"}, {"smiles": "Nc1nc2ncc(CNc3ccc(C(=O)N[C@@H](CCC(=O)O)C(=O)O)cc3)nc2c(=O)[nH]1", "Potency": "inactive"}, {"smiles": "C[C@@H](O)[C@H]1C(=O)N2C(C(=O)O)=C(S[C@@H]3CN[C@H](C(=O)N(C)C)C3)[C@H](C)[C@H]12", "Potency": "inactive"}, {"smiles": "CCCCC(CC)COC(C)=O", "note": "(stereo not given)", "Potency": "inactive"}, {"smiles": "CNC[C@H](O)[C@@H](O)[C@H](O)[C@H](O)CO", "Potency": "inactive"}, {"smiles": "C=C(C)C(=O)OCCC[Si](OC)(OC)OC", "Potency": "inactive"}, {"smiles": "NCCNCCNCCNCCN", "Potency": "inactive"}, {"smiles": "CCCCCCOC(C)=O", "Potency": "inactive"}, {"smiles": "Cc1cc(O)c2c(c1)C(=O)c1cc(O)cc(O)c1C2=O", "Potency": "inactive"}, {"smiles": "O=S(=O)(O)CCS", "Potency": "inactive"}, {"smiles": "NCc1cccc(CN)c1", "Potency": "inactive"}, {"smiles": "O=C1O[C@H](CO)[C@@H](O)[C@H](O)[C@H]1O", "Potency": "inactive"}, {"smiles": "OC[C@@H](O)[C@H](O)[C@H](O)[C@@H](O)CO", "Potency": "inactive"}, {"smiles": "CC(C)(CO)COC(=O)C(C)(C)CO", "Potency": "inactive"}, {"smiles": "Clc1ccc(Cl)c(Cl)c1Cl", "Potency": "inactive"}, {"smiles": "CCCCCCCCCCC=CC1CC(=O)OC1=O", "note": "(stereo not given)", "cytotoxicity increase": "14.2% (inactive)"}, {"smiles": "CC1(C)CC(N=C=O)CC(C)(CN=C=O)C1", "note": "(stereo not given)", "Potency": "inactive"}, {"smiles": "C=C1C2CCC(C2)C1(C)C", "note": "(stereo not given)", "Potency": "inactive"}, {"smiles": "CN(C)c1ccc(C(=N)c2ccc(N(C)C)cc2)cc1", "Potency": "inactive"}, {"smiles": "Cc1ccc(C)c(C)c1", "Potency": "inactive"}, {"smiles": "CC(C)NCC(O)COc1cccc2ccccc12", "note": "(stereo not given)", "Potency": "inactive"}, {"smiles": "CCC(C)C=O", "note": "(stereo not given)", "Potency": "inactive"}, {"smiles": "CCOC(=O)C1OC1c1ccccc1", "note": "(stereo not given)", "Potency": "inactive"}]}]}
